From PubChem BioAssay
The list is not random: actives were taken first. Their share in the collection is about 1.1%.
UBC9 SUMO inh: SUMOylation inhibition; P63279; HTRF SUMOylation assay, SAE1/SAE2 + UBC9, in vitro; inhibition, % at 35 µM; hit rate 0.36% among 290,000; AID 2006; in the data active means inhibition above about 50%, passing the limit was not always enough
Target sequence (P63279 whole entry, looked up): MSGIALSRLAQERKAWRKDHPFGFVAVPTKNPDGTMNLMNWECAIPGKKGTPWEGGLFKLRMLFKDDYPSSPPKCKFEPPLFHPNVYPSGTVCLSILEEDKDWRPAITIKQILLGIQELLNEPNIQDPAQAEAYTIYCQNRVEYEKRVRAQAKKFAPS
S1P4 agonist: activates the human S1P4 receptor; O95977; activation, % at 4.98 µM; hit rate 0.35% among 220,000; S1P4-expressing cell line, agonist reporter assay; AID 1509; in the data active means activation above about 11%
DTT redox prof: compounds producing H2O2 with reducing agent – biochemical, NIH compound library profiling, artefact control for MLSCN library redox annotation, primary screen. DTT-dependent redox cycling H2O2, phenol red/HRP absorbance; 100% = 100 µM peroxide control, 0% = buffer. activation, % at 10 µM. hit rate 0.03% among 200,000;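 active means activation of at least 50% relative to the plate's high and low controls in the primary single-dose screen; inactive means activation below 50%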;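 further: compound incubated with DTT at 0.8 mM final as the reducing agent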
S1P4 antagonist: antagonists of human S1P4 receptor. AID 1510. hit rate 0.26% among 220,000. inhibition, % at 4.98 µM. S1P4-expressing cells, antagonist mode, reporter read-out; in the data active means inhibition above about 29%
S1P3 antag-1: S1P3 (human) receptor antagonism | CHO S1P3 NFAT-BLA reporter, FRET fluorescence, antagonist mode | inhibition, % at 4.98 µM | hit rate 0.27% among 170,000 | AID 485;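 active means inhibition above the plate cutoff, the mean inhibition of test wells on that plate plus 3 SD, cut at about 28% in these data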;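 further: cells challenged with S1P at its EC80 of 0.8 µM; blue over green emission ratio from cleaved BLA substrate after 4 h stimulation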
Target sequence (Q99500 whole entry, looked up): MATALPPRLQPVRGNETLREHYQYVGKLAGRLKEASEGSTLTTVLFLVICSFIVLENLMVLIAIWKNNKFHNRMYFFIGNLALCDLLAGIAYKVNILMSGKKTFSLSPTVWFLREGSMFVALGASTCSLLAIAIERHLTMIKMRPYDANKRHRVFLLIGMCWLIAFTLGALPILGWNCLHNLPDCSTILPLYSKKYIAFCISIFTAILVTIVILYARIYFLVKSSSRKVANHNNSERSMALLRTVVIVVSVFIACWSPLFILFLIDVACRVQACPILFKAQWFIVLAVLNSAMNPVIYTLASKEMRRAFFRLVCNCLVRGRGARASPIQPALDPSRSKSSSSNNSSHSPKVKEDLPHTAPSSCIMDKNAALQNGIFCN
p97 inhibitor: inhibitors of human p97 ATPase. recombinant p97 ATPase, Kinase-Glo ATP luminescence, 3 h. inhibition, % at 8 µM. hit rate 0.42% among 220,000. AID 1481; in the data active means inhibition above about 15%
S1P3 antag-2: confirmation of human S1P3 receptor antagonists | shares compounds with S1P3 antag-1 | CHO S1P3 NFAT-BLA reporter, FRET, antagonist mode | hit rate 30% among 240 | inhibition, % at 4.98 µM | AID 1429;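 active means inhibition above the hit threshold that was computed for the earlier primary screen, cut at about 30% in these data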
Large screens that a line does not name were inactive (follow-up assays come after a bar, where shown).

Cc1ccccc1NC(=O)/C=C/c1ccc([N+](=O)[O-])s1	S1P3 antag-1 36 | S1P3 antag-2 42
Cc1cccc(C(=O)OCN2C(=O)c3ccccc3C2=O)c1[N+](=O)[O-]	none (no result: S1P4 agonist, DTT redox prof, S1P4 antagonist, S1P3 antag-1, p97 inhibitor)
Cc1cc(C)c(S(=O)(=O)N2CCOC2CNC(=O)C(=O)NCCCN2CCOCC2)c(C)c1 (configuration not stated)	none (no result: S1P4 agonist, DTT redox prof, S1P4 antagonist, S1P3 antag-1, p97 inhibitor)
Cc1ccc(C)n1-n1c(C)nc2scc(-c3cccs3)c2c1=O	p97 inhibitor 15
CCCc1nc2ccccc2c(C(=O)OC(C)C(=O)NCc2ccc3c(c2)OCO3)c1CC (configuration not stated)	S1P3 antag-1 31 | S1P3 antag-2 inactive
COc1cc(C(=O)N2CCN(c3ccccc3)CC2)c([N+](=O)[O-])cc1OC	none
O=C(c1ccco1)N1CCN(S(=O)(=O)/C=C/c2ccccc2)CC1	S1P3 antag-1 30 | S1P3 antag-2 inactive
Cc1ccc2nc(SC(C)C(=O)N3CCOCC3)[nH]c2c1 (configuration not stated)	none
Cc1cccc(Cn2nc(C(C)(C)C)cc2C(=O)Nc2ccc(F)cc2)c1	S1P3 antag-1 37 (no result: DTT redox prof) | S1P3 antag-2 53
CCCCS(=O)(=O)NC1=NCN(C2CCN(Cc3ccccc3)CC2)CN1	none (no result: UBC9 SUMO inh)
OC(CN1CCOCC1)c1ccc(F)cc1 (configuration not stated)	S1P3 antag-1 37 | S1P3 antag-2 inactive
CCN1CCN(C(=O)CCc2nnc3ccc(N4CCN(c5cccc(OC)c5)CC4)nn23)CC1	none (no result: S1P4 agonist, DTT redox prof, S1P4 antagonist, S1P3 antag-1, p97 inhibitor)
COCCCn1c(=O)/c(=C\c2ccccc2OC(F)F)s/c1=C(/C#N)C(=O)NCCOC	none (no result: DTT redox prof)
CN(C)CCCN1C(=O)c2cccc3c([N+](=O)[O-])ccc(c23)C1=O	S1P4 antagonist 92, S1P3 antag-1 33 | S1P3 antag-2 inactive
COc1ccc(C(CC(=O)O)NC(=O)COc2ccccc2)cc1OC (configuration not stated)	none
O=C(c1cnc2ccc3ccccc3c2c1)c1cc(F)ccc1O	S1P3 antag-1 32 (no result: DTT redox prof) | S1P3 antag-2 inactive
COCCCn1c(C(=O)Nc2ccc3c(c2)OCO3)cc2c(=O)n3ccccc3nc21	none (no result: S1P4 agonist, DTT redox prof, S1P4 antagonist, S1P3 antag-1, p97 inhibitor)
CC(C)OC(=O)/C(=C\c1cccc2ccccc12)NC(=O)c1ccccc1	S1P3 antag-1 37 | S1P3 antag-2 inactive
CCN(C(=O)COC(=O)c1ccc(N2C(=O)c3ccccc3C2=O)cc1)C1CCS(=O)(=O)C1 (configuration not stated)	none
O=C(CN1CCN(Cc2ccccc2)CC1)NCCNc1ccc([N+](=O)[O-])cn1	S1P3 antag-1 51 | S1P3 antag-2 inactive
Cc1ccc(NC(=O)c2sc(=S)n(-c3cc(C)ccc3F)c2N)cc1	S1P3 antag-1 30 | S1P3 antag-2 inactive
CCCOc1ccc(/C=N/Nc2cccc([N+](=O)[O-])c2)c(O)c1	none
COC(=O)c1ccc(N2CCN(C(=O)c3ccccc3)CC2)c(NC(C)=O)c1	S1P3 antag-1 40 | S1P3 antag-2 inactive
O=C(COc1ccc(Cl)cc1)NCc1cn2cc(Cl)ccc2n1	none
CCC(O)C1CCN(C(=O)c2cc(COc3ccc4ncccc4c3)on2)CC1 (configuration not stated)	S1P3 antag-1 33 | S1P3 antag-2 inactive
CC(C)NC(=S)N/N=C/c1ccc(N2CCOCC2)cc1	none
FC(F)(F)c1cccc(-c2nn[nH]n2)c1	none
O=C(N/N=C/c1cc([N+](=O)[O-])ccc1O)c1cc(-c2ccccc2)nc2ccccc12	none
CCOc1ccc(-n2c(SCC(=O)Nc3ccc(CC)cc3)nc3n[nH]c(C)c3c2=N)cc1	UBC9 SUMO inh 56
O=C(N/N=C\C=C\c1ccco1)C1COc2ccccc2O1 (configuration not stated)	S1P3 antag-1 28 (no result: DTT redox prof) | S1P3 antag-2 inactive
O=C(Nc1ccc(OC(F)F)c(Cl)c1)C(c1ccccc1)c1ccccc1	S1P3 antag-1 50 | S1P3 antag-2 59
CS(=O)(=O)N1CCC(C(=O)c2cccc(Cl)c2)CC1	none
CCC(C)NC(=O)Cc1c(OC)ccc2cc(Br)ccc12 (configuration not stated)	S1P3 antag-1 33 | S1P3 antag-2 inactive
Cc1nc2ccc(NC(=O)NCc3ccco3)cc2s1	UBC9 SUMO inh 67
O=C(OCC(=O)c1c[nH]c2ccccc12)c1ccco1	none
COc1ccc(OC)c(NS(=O)(=O)Cc2ccccc2)c1	none
CC1CCN(c2ccc3nnc(CCC(=O)Nc4cccc(F)c4)n3n2)CC1	none (no result: S1P4 agonist, DTT redox prof, S1P4 antagonist, S1P3 antag-1, p97 inhibitor)
O=C(Cc1cccc2ccccc12)Nc1ccc(OC(F)F)c(Cl)c1	none
CCOc1ccccc1NC(=O)C1CC2CCCC(C1)C2=O (configuration not stated)	none
O=C(N/N=C/c1ccc(O)cc1)c1cc(C23CC4CC(CC(C4)C2)C3)[nH]n1	S1P3 antag-1 31 (no result: DTT redox prof) | S1P3 antag-2 35
COc1ccc(C(CC(=O)c2ccc(C)cc2)Nc2ccc([N+](=O)[O-])cc2)cc1 (configuration not stated)	S1P3 antag-1 44 | S1P3 antag-2 79
Cc1ccc2nc3c(cc(C#N)c(=O)n3CCN3CCOCC3)c(=O)n2c1	none (no result: S1P4 agonist, DTT redox prof, S1P4 antagonist, p97 inhibitor)
CCCOc1ccc(/C=N\NC(=O)CCc2n[nH]c(=O)[nH]c2=O)cc1OC	S1P3 antag-1 29 | S1P3 antag-2 inactive
S=C(Nc1ccccc1)N1N=C(c2cccs2)CC1c1cccs1 (configuration not stated)	S1P3 antag-1 30 | S1P3 antag-2 inactive
C=CC[n+]1ccc(/C=C2\C=Cc3cc(C)ccc3N2CC)c2ccccc21	S1P3 antag-1 30 | S1P3 antag-2 39
Cc1ccc(C)c(S(=O)(=O)N/N=C/c2ccc(N3CCOCC3)cc2)c1	S1P3 antag-1 30 (no result: DTT redox prof) | S1P3 antag-2 inactive
Cn1c(-c2c(N)n(CCc3ccccc3)c3nc4ccccc4nc23)nc2ccccc21	none (no result: S1P3 antag-1)
CCCCC(=O)Nc1cc(Cl)ccc1C(=O)O	none
CCOC(=O)C[N+](CC)(CC)CC#Cc1ccccc1	none
Cc1cccc(/C=N\N=C\c2cccc(C)c2)c1	none (no result: S1P4 agonist, DTT redox prof, S1P4 antagonist, S1P3 antag-1, p97 inhibitor)
CC[C@@H]1C=C(C)C[C@H](C)C[C@H](OC)[C@H]2O[C@@](O)(C(=O)C(=O)N3CCCC[C@H]3C(=O)O[C@H](/C(C)=C/[C@@H]3CC[C@@H](O)[C@H](OC)C3)[C@H](C)[C@@H](O)CC1=O)[C@H](C)C[C@@H]2OC	S1P3 antag-1 89 | S1P3 antag-2 105
